Data on 16 compounds can be found in PubChem BioAssay.

Values without a mark were called inactive. How the calls were made is not given here.

For the assay, the target named is Pantothenate synthetase (Mycobacterium tuberculosis (strain ATCC 25618 / H37Rv)) (UniProt P9WIL5). In words: Coupled enzyme confirmation of inhibitors against recombinant Mtb PanC (AID 375).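 Further: 0% = full reaction with vehicle and 100% = no enzyme background.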 The note with it: coupled enzyme assay; at 10 µM, hits give high values.
Pantothenate synthetase (Mycobacterium tuberculosis (strain ATCC 25618 / H37Rv)), sequence (P9WIL5 whole entry, looked up): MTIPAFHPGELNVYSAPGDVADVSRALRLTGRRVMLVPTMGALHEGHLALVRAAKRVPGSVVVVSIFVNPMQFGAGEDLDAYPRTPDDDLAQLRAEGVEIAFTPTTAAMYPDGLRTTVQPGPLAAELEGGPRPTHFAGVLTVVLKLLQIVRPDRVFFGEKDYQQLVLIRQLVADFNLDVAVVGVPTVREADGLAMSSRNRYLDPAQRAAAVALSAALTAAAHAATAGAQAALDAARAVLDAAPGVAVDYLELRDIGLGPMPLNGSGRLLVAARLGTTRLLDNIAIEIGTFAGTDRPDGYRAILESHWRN
For the compound `Cc1cccc(-n2c(=O)cc(N3CCN(c4ccc(F)cc4)CC3)[nH]c2=O)c1`, the inhibition is 0%.
Next, `O=C(C1CC1(c1ccccc1)c1ccccc1)N1CCOCC1` (stereo unspecified): 0%; `C[N+](C)(C)CCOP(=O)([O-])OC[C@H](O)CO`: 1%; `O=C1CCc2cc(S(=O)(=O)N3CCC(C(=O)NCc4ccccn4)CC3)ccc2N1`: 0%.
Next, `O=C1c2ccccc2C(=O)N1CCCCN1CCN(CCCCN2C(=O)c3ccccc3C2=O)CC1`: 5%; `O=C(NC1CCCCC1)C(c1ccco1)N(Cc1cccnc1)C(=O)C1COc2ccccc2O1` (stereo unspecified): 2%; `O=C(Nc1nnc(N2CCCCCC2)s1)c1cc(-c2ccc(Br)cc2)on1`: 12%.
Next, `O=C(NCCC1=CCCCC1)c1cc2c(s1)CS(=O)(=O)C2`: 1%.
`COCCN1Cc2cccc(C(=O)Nc3cccnc3)c2C1=O`: the inhibition is 1%.
Next, `Nc1nnc(SCC(=O)N2CCc3ccccc32)n1-c1ccccc1`: 1%; `CCc1nc2c(cnn2-c2ccc(Cl)cc2)c(=O)n1-c1ccc2c(c1)OCCO2`: 2%.
Next, `CCOC(=O)N1CCC(NC(=O)c2ccc(OC)c(CN3CC(=O)N4CCCC4C3=O)c2)CC1` (stereo unspecified): 0%.
Next, `Cc1cc(O)c(C2(C(F)(F)F)NCCNC2=O)cc1C` (stereo unspecified): 5%; `O=C(C1CCC(N2C(=O)C3CC=CCC3C2=O)CC1)N1CCCCC1` (stereo unspecified): 1%.
In the case of `Nc1cc(CN2C(=O)c3ccccc3C2=O)cc(Cl)c1O`, the inhibition is 0%.
Next, `CCOC(=O)Cc1cc(=O)n2[nH]c(C)c(-c3ccc(OC)cc3)c2n1`: 6%.
